Our source for the outcome and AC50 values is PubChem BioAssay (EPA / NIEHS).

Inconclusive results are not listed. Active and inactive are the calls of the source. The calls were made as follows, unless noted: active = hit-call score of the fitted dose curve at least 0.9, where 1 is the maximum; inconclusive = response in the unintended direction; inactive = score below 0.9.

The nature of experiment [1]: ATG_ERE_CIS: Attagene CIS-FACTORIAL HepG2 Assay for Estrogen Response Element (ERE) (AID 2282940; active = hit-call score of the fitted dose curve at least 0.9, where 1 is the maximum; inactive = score below 0.9). The settings on record: HepG2 ERE cis-reporter, Attagene RNA transcript; actives raise or lower the signal. Put shortly:
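Cells used were human hepatoma HepG2, transfected with multiple reporter transcription units under cis-regulatory promoters. Reporter mRNA, read 24 h post-dosing via fluorescent RT-PCR products on capillary electrophoresis, was fitted bidirectionally relative to DMSO.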

Experiment [2] has as its target Estrogen receptor (Homo sapiens) (UniProt P03372). The experiment is described as follows: ATG_ERa_TRANS: Attagene TRANS-FACTORIAL HepG2 Assay for human Estrogen Receptor alpha (ERa) (AID 2282970). The settings on record: HepG2 Attagene TRANS ERa GAL4 reporter, mRNA. Put shortly:
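HepG2 cells transiently transfected with multiplexed GAL4-UAS reporter units read out chimeric NR-Gal4 activity. After 24 h compound exposure, reporter mRNA was quantified by RT-PCR, 6-FAM labeling, HpaI digestion and capillary electrophoresis, relative to DMSO.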

Experiment [3] has as its target Steroid hormone receptor ERR1 (Homo sapiens) (UniProt P11474). The experiment can be described thus: ATG_ERRa_TRANS: Attagene TRANS-FACTORIAL HepG2 Assay for human Estrogen-Related Receptor alpha (ERRa) (AID 2282971). Conditions: HepG2 Attagene TRANS reporter, ERRa transactivation. Put shortly:
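HepG2 cells transiently transfected with GAL4-UAS reporter units and chimeric NR-Gal4 constructs; after 24 hour compound incubation, reporter mRNA quantified by RT-PCR, fluorescent labelling and capillary electrophoresis, gain of signal versus DMSO.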

Experiment [4] addresses Estrogen-related receptor gamma (Homo sapiens) (UniProt P62508). The experiment is described as follows: ATG_ERRg_TRANS: Attagene TRANS-FACTORIAL HepG2 Assay for human Estrogen-Related Receptor gamma (ERRg) (AID 2282977).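 Also: hits increase reporter signal over DMSO so potencies reflect activators.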 The settings on record: HepG2 Attagene TRANS reporter, ERRg transactivation. Put shortly:
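Transfect HepG2 with multiple GAL4-UAS reporter transcription units; dose chemicals 24 h; isolate RNA, reverse-transcribe with oligo(dT), PCR-amplify, label with 6-FAM, digest with HpaI; size fragments by capillary electrophoresis. DMSO serves as negative control.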

In experiment [5] the target is human Thyroid Receptor alpha (THRa1), THRA (gene 7067) (UniProt P10827). The experiment can be described thus: ATG_THRa1_TRANS: Attagene TRANS-FACTORIAL HepG2 Assay for human Thyroid Receptor alpha (THRa1) (AID 2283014). Put shortly: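 HepG2 cells transiently transfected with chimeric NR-Gal4 and GAL4-UAS reporter units, dosed 24 h. Reporter mRNA quantified by RT-PCR, fluorescent labeling, HpaI digestion and capillary electrophoresis; gain-of-signal fit versus DMSO.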
human Thyroid Receptor alpha (THRa1), THRA (gene 7067), sequence (P10827 whole entry, looked up, the tested form may be a part): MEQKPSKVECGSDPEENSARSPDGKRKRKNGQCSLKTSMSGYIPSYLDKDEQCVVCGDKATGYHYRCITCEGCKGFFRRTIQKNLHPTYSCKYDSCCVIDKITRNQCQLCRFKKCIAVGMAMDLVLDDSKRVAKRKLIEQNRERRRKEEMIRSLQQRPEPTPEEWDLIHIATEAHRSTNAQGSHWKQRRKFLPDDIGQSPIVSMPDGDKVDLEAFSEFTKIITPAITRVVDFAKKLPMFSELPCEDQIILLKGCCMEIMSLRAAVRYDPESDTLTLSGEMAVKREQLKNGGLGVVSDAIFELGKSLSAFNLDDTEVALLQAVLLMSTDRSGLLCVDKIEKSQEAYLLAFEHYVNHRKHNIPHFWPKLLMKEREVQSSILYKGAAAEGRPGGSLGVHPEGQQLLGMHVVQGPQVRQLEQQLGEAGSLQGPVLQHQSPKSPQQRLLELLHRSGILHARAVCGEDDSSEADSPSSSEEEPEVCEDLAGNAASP

The target in experiment [6] is Estrogen receptor beta (Homo sapiens) (UniProt Q92731). The experiment is described as follows: OT_ER_ERbERb_1440: Odyssey Thera (OT) 24-hour HEK293T Protein-Complementation Assay for Estrogen Receptor-beta/-beta Homodimer (AID 2283380).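 Also: fluorescence gain from ER beta LBD homodimer complementation read by laser scanning cytometry; scored as signal increase over DMSO baseline for both agonists and antagonists.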 Put shortly:
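HEK293T cells stably expressing human ER-beta LBD (aa 310-547) PCA homodimer pair, dosed 24 h; formaldehyde-fixed, Draq5-stained. Readout: increase in nuclear (agonist) or nuclear plus cytoplasmic (antagonist) fluorescence intensity versus DMSO, gain-of-signal fitting.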

For experiment [7], the target named is Retinoic acid receptor RXR-alpha (Homo sapiens) (UniProt P19793). The experiment can be described thus: OT_NURR1_NURR1RXRa_0480: Odyssey Thera (OT) 8-hour HEK293T Protein Complementation Assay for Nurr1/retinoid X receptor (RXR) (AID 2283385). Put shortly: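 8 h compound exposure, HEK293T; Nurr1/RXRα fragment complementation; fluorescence intensity; positive fitting direction vs DMSO baseline.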
Retinoic acid receptor RXR-alpha (Homo sapiens), sequence (P19793 whole entry, looked up, the tested form may be a part): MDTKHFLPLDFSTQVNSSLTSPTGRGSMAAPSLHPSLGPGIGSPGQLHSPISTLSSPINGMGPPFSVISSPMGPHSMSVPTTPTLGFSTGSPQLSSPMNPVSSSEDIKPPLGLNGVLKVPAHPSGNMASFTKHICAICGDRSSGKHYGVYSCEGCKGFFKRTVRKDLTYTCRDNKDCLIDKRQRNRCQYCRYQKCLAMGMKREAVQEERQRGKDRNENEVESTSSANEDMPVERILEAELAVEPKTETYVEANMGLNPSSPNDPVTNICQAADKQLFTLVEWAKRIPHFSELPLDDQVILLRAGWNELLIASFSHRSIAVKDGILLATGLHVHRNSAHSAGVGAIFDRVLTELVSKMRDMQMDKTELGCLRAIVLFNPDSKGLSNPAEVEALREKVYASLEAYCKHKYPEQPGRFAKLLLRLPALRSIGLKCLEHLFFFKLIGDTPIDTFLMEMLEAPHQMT

Experiment [8] addresses Peroxisome proliferator-activated receptor gamma (Homo sapiens) (UniProt P37231). The experiment is described as follows: OT_PPARg_PPARgSRC1_1440: Odyssey Thera (OT) 24-hour Protein-Complementation Assay for Peroxisome Proliferator-activated Receptor Gamma/ SRC-1 Co-activator (AID 2283388). Put shortly:
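HEK293T transiently transfected with PPARg/SRC-1 split-Venus YFP fusions 48 h before dosing, then treated 24 h at 37C. Fixed cells imaged; nuclear/cytoplasmic 488 nm fluorescence ratio, gain of signal versus DMSO.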

A short description of experiment [9]: ACEA_AR_agonist_AUC_viability: ACEA Biosciences xCELLigence Real-Time Cell Analysis on Androgen Receptor Agonism for Viability (AID 2283775). Put shortly: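 Real-time impedance tracking of 22Rv1 growth, readings every 5 min for 5 h then hourly; area-under-curve viability endpoint at 80 hours, relative to DMSO. Compounds at eight concentrations, 1:4 steps, top 100 uM, n = 2.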

The nature of experiment [10]: ACEA_AR_antagonist_AUC_viability: ACEA Biosciences xCELLigence Real-Time Cell Analysis on Androgen Receptor Antagonism for Viability (AID 2283776).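 Also: 22Rv1 human prostate cancer cells growing on impedance electrode plates; hits lower the growth signal relative to DMSO meaning cytotoxicity.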 Put shortly:
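Real-time electrical impedance tracks 22Rv1 proliferation after continuous compound exposure (top 100 uM final, 1:4 steps, 8 concentrations). The 80 h area-under-curve serves as the cytotoxicity readout relative to DMSO.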

The nature of experiment [11]: CCTE_Harrill_HTTr_Apoptosis_MCF7: CCTE's 6-hour Apoptosis Assessment for the High-Throughput Transcriptomics (HTTr) Platform, in MCF-7 cells cultured in DMEM + 10% fetal bovine serum, Harrill Lab (AID 2284011; active = hit-call score of the fitted dose curve at least 0.9, where 1 is the maximum; inactive = score below 0.9). Put shortly: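 MCF-7 cells in DMEM + 10% FBS exposed 6 h to chemicals over an eight-point dilution series. Caspase-3/7 activation imaged by high-content CellEvent Green staining; fitted bidirectionally versus DMSO.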

Experiment [12] is described as follows: CCTE_Harrill_HTTr_CellCount_MCF7: CCTE's Cell Proliferation Assessment for the High-Throughput Transcriptomics (HTTr) Platform, Harrill Lab (AID 2284012).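 Also: cells exposed to compound for six hours; intended direction is loss of nuclei count meaning fewer cells.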 Put shortly: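 Chemicals in eight-point dilution series are added to MCF-7 cells for six hours, nuclei are stained with Hoechst and imaged, and per-well nuclei counts are fitted in both directions relative to DMSO controls.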

The target in experiment [13] is Estrogen receptor beta (Homo sapiens) (UniProt Q92731). The experiment can be described thus: OT_ER_ERbERb_0480: Odyssey Thera (OT) 8-hour HEK293T Protein-Complementation Assay for Estrogen Receptor-beta/-beta Homodimer (AID 2283357).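 Also: active means signal gain over DMSO baseline.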 Put shortly: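 Readout: increase in mean fluorescence intensity (nucleus for agonists; nucleus plus cytoplasm for antagonists) relative to DMSO, from a reporter-fragment complementation of human ER-beta LBD homodimer in HEK293T cells dosed 8 hours.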
Estrogen receptor beta (Homo sapiens), sequence (Q92731 whole entry, looked up, the tested form may be a part): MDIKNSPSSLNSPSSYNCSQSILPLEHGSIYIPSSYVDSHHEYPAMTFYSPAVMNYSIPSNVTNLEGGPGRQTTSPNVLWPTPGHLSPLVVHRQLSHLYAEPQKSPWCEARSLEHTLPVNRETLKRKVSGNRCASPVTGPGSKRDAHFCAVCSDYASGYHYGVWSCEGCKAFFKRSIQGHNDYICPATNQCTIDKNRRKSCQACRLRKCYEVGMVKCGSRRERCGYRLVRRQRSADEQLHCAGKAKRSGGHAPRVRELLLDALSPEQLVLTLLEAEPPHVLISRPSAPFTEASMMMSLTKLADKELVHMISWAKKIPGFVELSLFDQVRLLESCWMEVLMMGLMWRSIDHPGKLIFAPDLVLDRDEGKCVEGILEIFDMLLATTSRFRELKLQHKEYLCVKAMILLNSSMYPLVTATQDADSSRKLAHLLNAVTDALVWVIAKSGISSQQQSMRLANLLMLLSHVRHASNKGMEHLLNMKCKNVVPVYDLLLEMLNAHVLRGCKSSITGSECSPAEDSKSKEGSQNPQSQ

Experiment [14] concerns the target Bile acid receptor (Homo sapiens) (UniProt Q96RI1). The experiment is described as follows: ATG_FXR_TRANS: Attagene TRANS-FACTORIAL HepG2 Assay for Farnesoid X Receptor (FXR) (AID 2282979).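 Also: hits raise reporter mRNA above DMSO so AC50 marks FXR activation.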 The settings on record: HepG2 Attagene TRANS FXR-GAL4 reporter transcription. Put shortly:
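HepG2 cells were transiently transfected with GAL4-UAS reporters driven by chimeric NR-Gal4 proteins and dosed for 24 h. Reporter mRNA was quantified by RT-PCR, fluorescent labelling, HpaI digestion and capillary electrophoresis, with gain of signal scored versus DMSO.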

A short description of experiment [15]: BSK_3C_uPAR: BioMAP Diversity Plus: 3C Assay for Urokinase-type plasminogen activator receptor (uPAR) Biomarker Activity (AID 2282998; active = hit-call score of the fitted dose curve at least 0.9, where 1 is the maximum; inactive = score below 0.9). The settings on record: BioMAP 3C HUVEC, uPAR biomarker ELISA; actives raise or lower the signal. Put shortly: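 Dose primary human umbilical vein endothelial cells, incubate 24 h, measure cell-surface uPAR by ELISA, then fit the signal in both directions against the DMSO negative control.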

A short description of experiment [16]: BSK_4H_Eotaxin3: BioMAP Diversity Plus: 4H Assay for Eotaxin 3 Biomarker Activity (AID 2283000; active = hit-call score of the fitted dose curve at least 0.9, where 1 is the maximum; inactive = score below 0.9;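 as to outcome: CCL26 protein level quantified by ELISA in parallel with SRB cytotoxicity check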). The settings on record: primary human endothelial cells (HUVEC); actives raise or lower the signal. Put shortly:
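Eotaxin-3 (CCL26) levels were measured by ELISA in HUVEC primary cultures 24 h post-dosing. Gain or loss of signal was fitted in both directions, with DMSO serving as baseline and negative control.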

Read-out in experiment [17]: Intercellular Adhesion Molecule 1 (ICAM1), ICAM1 (gene 3383)
The experiment can be described thus: BSK_3C_ICAM1: BioMAP Diversity Plus: 3C Assay for Intercellular Adhesion Molecule 1 (ICAM1) Biomarker Activity (AID 2283003; active = hit-call score of the fitted dose curve at least 0.9, where 1 is the maximum; inactive = score below 0.9). Conditions: primary human endothelial cells (HUVEC); actives raise or lower the signal. Put shortly: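 ICAM-1 levels measured by ELISA after HUVEC cultures in the 3C system had been dosed for 24 h. Gain or loss of signal relative to DMSO was fitted in both directions.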

Read-out in experiment [18]: Monocyte Chemoattractant Protein-1 (MCP1), CCL2 (gene 6347)
The experiment can be described thus: BSK_4H_MCP1: BioMAP Diversity Plus: 4H Assay for Monocyte Chemoattractant Protein-1 (MCP1) Biomarker Activity (AID 2283018; active = hit-call score of the fitted dose curve at least 0.9, where 1 is the maximum; inactive = score below 0.9). Conditions: primary human endothelial cells (HUVEC); actives raise or lower the signal. Put shortly: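 ELISA read-out of MCP-1 from human vascular endothelial primary cells taken at 24 hours after compound exposure. Activity was fitted in both directions relative to DMSO, which served as negative control.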

Read-out in experiment [19]: Thrombomodulin, THBD (gene 7056)
The experiment can be described thus: BSK_CASM3C_Thrombomodulin: BioMAP Diversity Plus: CASM3C Assay for Thrombomodulin Biomarker Activity (AID 2283051; active = hit-call score of the fitted dose curve at least 0.9, where 1 is the maximum; inactive = score below 0.9;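 also: thrombomodulin protein level measured by ELISA 24 h after dosing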). The settings on record: primary human coronary artery smooth muscle cells; actives raise or lower the signal.

Experiment [20] deals with Retinoic acid receptor RXR-alpha (Homo sapiens) (UniProt P19793). The experiment can be described thus: OT_NURR1_NURR1RXRa_1440: Odyssey Thera (OT) 24-hour HEK293T Protein Complementation Assay for Nurr1/retinoid X receptor (RXR) (AID 2283386). Put shortly:
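Interaction of Nurr1 with RXRα brings fused reporter fragments together in human HEK293T cells, restoring a functional reporter. Fluorescence intensity is measured 24 h after chemical treatment, and values are analysed in the positive direction against DMSO.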

One may read the AC50 as the concentration at which the activity in the assay is half-maximal.

Estrogen-related receptor gamma (Homo sapiens), sequence (P62508 whole entry, looked up, the tested form may be a part): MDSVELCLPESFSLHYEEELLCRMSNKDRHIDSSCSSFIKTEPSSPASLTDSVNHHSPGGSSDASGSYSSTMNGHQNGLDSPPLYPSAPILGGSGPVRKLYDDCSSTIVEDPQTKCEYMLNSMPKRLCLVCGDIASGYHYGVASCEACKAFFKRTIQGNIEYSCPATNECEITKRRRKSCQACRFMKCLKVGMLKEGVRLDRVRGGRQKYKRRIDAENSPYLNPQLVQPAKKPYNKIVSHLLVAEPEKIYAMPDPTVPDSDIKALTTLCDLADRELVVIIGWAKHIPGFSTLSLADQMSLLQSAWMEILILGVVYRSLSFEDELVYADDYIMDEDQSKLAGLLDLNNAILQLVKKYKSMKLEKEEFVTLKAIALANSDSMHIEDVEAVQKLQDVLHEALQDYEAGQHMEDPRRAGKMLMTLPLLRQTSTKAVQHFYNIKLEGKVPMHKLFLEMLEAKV
Peroxisome proliferator-activated receptor gamma (Homo sapiens), sequence (P37231 whole entry, looked up, the tested form may be a part): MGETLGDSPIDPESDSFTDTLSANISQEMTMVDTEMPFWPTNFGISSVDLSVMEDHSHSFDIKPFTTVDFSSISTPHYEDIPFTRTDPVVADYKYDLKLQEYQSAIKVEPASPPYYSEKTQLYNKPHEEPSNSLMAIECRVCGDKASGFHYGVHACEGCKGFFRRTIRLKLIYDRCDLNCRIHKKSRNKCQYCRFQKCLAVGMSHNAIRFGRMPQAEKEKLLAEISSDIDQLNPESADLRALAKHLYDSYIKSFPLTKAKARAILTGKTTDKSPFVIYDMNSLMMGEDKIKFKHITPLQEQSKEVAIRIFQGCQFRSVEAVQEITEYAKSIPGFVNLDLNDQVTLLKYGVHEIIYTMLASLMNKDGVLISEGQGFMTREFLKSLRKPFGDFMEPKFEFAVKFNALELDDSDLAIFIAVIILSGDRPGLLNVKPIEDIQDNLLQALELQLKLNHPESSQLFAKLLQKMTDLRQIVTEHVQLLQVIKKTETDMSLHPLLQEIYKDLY
Estrogen receptor (Homo sapiens), sequence (P03372 whole entry, looked up, the tested form may be a part): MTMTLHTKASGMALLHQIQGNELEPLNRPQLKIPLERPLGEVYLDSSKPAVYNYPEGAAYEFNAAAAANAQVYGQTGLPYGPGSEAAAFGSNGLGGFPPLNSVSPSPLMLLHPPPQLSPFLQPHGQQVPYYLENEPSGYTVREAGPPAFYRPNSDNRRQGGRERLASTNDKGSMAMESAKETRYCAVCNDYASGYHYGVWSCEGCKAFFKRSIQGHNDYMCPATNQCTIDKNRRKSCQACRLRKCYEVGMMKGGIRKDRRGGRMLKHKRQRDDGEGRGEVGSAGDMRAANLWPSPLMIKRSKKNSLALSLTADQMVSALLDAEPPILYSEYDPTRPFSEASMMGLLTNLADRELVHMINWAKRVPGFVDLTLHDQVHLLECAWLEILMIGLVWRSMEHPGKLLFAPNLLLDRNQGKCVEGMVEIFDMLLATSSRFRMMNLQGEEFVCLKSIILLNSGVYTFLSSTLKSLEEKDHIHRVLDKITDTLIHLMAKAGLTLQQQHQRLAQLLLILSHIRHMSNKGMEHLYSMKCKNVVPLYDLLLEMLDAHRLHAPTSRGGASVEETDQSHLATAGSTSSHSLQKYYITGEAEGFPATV
Bile acid receptor (Homo sapiens), sequence (Q96RI1 whole entry, looked up, the tested form may be a part): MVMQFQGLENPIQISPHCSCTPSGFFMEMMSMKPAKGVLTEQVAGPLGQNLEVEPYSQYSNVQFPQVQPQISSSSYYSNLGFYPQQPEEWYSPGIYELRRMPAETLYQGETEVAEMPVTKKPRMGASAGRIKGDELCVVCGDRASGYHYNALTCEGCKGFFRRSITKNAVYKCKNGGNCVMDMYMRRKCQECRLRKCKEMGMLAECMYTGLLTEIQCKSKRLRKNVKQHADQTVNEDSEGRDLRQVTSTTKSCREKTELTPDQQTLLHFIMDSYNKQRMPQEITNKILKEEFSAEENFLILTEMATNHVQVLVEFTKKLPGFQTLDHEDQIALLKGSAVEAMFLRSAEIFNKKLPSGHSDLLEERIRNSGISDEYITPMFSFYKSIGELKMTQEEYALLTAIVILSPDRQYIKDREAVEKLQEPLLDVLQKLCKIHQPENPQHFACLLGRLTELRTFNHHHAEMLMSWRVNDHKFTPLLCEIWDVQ
Steroid hormone receptor ERR1 (Homo sapiens), sequence (P11474 whole entry, looked up, the tested form may be a part): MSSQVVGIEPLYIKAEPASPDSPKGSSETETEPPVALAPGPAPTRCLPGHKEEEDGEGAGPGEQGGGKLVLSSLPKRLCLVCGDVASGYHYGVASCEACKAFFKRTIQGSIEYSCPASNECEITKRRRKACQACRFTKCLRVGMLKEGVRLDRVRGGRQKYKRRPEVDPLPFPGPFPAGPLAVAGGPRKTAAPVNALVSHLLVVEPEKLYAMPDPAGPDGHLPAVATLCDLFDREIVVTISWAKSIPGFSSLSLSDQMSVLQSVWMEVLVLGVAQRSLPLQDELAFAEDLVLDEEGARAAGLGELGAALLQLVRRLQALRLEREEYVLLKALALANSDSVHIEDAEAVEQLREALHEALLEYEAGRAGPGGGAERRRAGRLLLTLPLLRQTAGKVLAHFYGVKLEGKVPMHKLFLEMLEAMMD

`O=CNC(N1CCN(C(NC=O)C(Cl)(Cl)Cl)CC1)C(Cl)(Cl)Cl` (centres undefined): the result in [1], in [2], in experiment [3], in experiment [4], in experiment [5] and in experiment [6] was inactive. Also, the result in experiment [7], in experiment [8], in [9], in experiment [10], in experiment [11] and in experiment [12] was inactive.
Take `CN(C)N`: the result in experiment [13], in experiment [6], in [7], in experiment [8], in experiment [9] and in experiment [10] was inactive. For the same molecule, the outcome in experiment [11] and in experiment [12] was inactive.
With `CC(C)(C)C(O)C(Oc1ccc(-c2ccccc2)cc1)n1cncn1` (centres undefined), the molecule was classed as inactive in experiment [1], in [2], in [14], in [17], in [19] and in experiment [12]. Also, the AC50 in experiment [15] is 32.2 µM (active); in experiment [16], 32.3 µM (active); in experiment [18], 31.8 µM (active).
With `Nc1ccc(-c2ccc(N)c(N)c2)cc1N`, the result in experiment [14], in experiment [15], in experiment [16], in [17] and in experiment [19] was inactive. Moreover, in experiment [18], the half-maximal activity concentration (AC50) is 20 µM (active).
Take `Oc1cc(Cl)ccc1Cl`: the outcome in [15], in experiment [16], in [17], in experiment [18], in experiment [19] and in [20] was inactive. For the same molecule, the molecule was classed as inactive in experiment [8], in experiment [10], in experiment [11] and in experiment [12].
For `C[C@]12CC[C@H](O)C[C@H]1CC[C@@H]1[C@@H]2C[C@@H](O)[C@]2(C)[C@@H](C3=CC(=O)OC3)CC[C@]12O`, the call in experiment [4] and in [14] was inactive.
Turning to `O=P1(NCCCl)OCCCN1CCCl` (centres undefined), the molecule was classed as inactive in [3], in [15], in experiment [16], in experiment [17], in experiment [18] and in [19].
Regarding `CC(C)(c1cc(Cl)c(O)c(Cl)c1)c1cc(Cl)c(O)c(Cl)c1`, the AC50 was 9.36 µM (active) in [15]; 32.1 µM (active) in [16]; 29.4 µM (active) in experiment [17]; 20 µM (active) in experiment [18]; 74.7 µM (active) in experiment [7]; 78.1 µM (active) in experiment [20]. Also, the result in experiment [19], in [13], in experiment [6], in experiment [8], in experiment [9] and in experiment [10] was inactive.
Take `CCC[N+](=O)[O-]`: the result in experiment [11] and in [12] was inactive.
For the molecule `Cc1ccccc1CCl`, the outcome in experiment [4] was inactive.
Take `CC(C)(Cl)Cl`: the molecule was classed as inactive in [7], in experiment [20], in experiment [8], in experiment [9], in experiment [11] and in experiment [12]. Besides, the concentration at half-maximal activity (AC50) in experiment [10] is 0.413 µM (active).
For `CC(C)CCCCCCCOP(=O)(Oc1ccccc1)Oc1ccccc1`, the AC50 in experiment [1] was 27.5 µM (active); in [2], 5.78 µM (active); in [15], 12.1 µM (active); in experiment [16], 20 µM (active); in experiment [17], 20 µM (active); in experiment [18] it was 4.92 µM (active). Also, the result in [3], in [14] and in [19] was inactive.
